Records with an inconclusive call do not appear. Calls of active or inactive are those of the source. Unless noted, the call rests on the fitted dose curve; in most records, active means well fitted curve in the direction sought with a large enough effect; inconclusive means small, poorly fitted or top-dose-only effect, or another doubt; inactive means no such curve, though single readings can be large; an effect the other way counts as inactive or inconclusive.
How the values were obtained:
[1] = target: Nuclear receptor subfamily 1 group I member 2 (Homo sapiens) (UniProt O75469); experiment: Dual reporter qHTS for antagonist of Pregnane X Receptor (hPXR) against the NCATS DSHEA and TCM libraries: Luminescence Readout (AID 1920060);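 further: HepG2 cells carrying hPXR luciferase reporter stimulated with rifampicin at 2 µM; 0% is about no effect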
Method in brief: (§1)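 HepG2 hPXR-Luc, 2000 cells/well, charcoal-stripped FBS medium; 5 h attach; RIF 2 uM final; 24 h 37C/5% CO2; CellTiter-Fluor 1 h, fluor 405/540; ONE-Glo 30 min RT, lum.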

[2] = Dual reporter qHTS for antagonist of Pregnane X Receptor (hPXR) against the NCATS DSHEA and TCM libraries: Fluorescence Readout (AID 1920061); further: 0% is about no effect
Method in brief: as §1

[3] = qHTS profiling for inhibitors of Plasmodium falciparum proliferation (AID 504749); further: potency means the concentration at half of the fitted maximal effect;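 on activity, negative = inhibition: 0% = DMSO vehicle and full inhibition = artemisinin control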; on all read-outs here: nearly all actives have a fitted effect of over 60% in size; conditions: P. falciparum in erythrocytes, SYBR Green DNA, 72 h; for activity, negative = inhibition: at 28.7 µM (top of the series)
Method in brief: (§2)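 Quantitative HTS: compounds pinned into medium, infected erythrocytes added (0.3% parasitemia, 2.5% hematocrit), 72 h culture at 37 C under 5% CO2. Saponin/Triton lysis with SYBR Green I, overnight RT, then fluorescence read.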

[4] = system: 3D7; experiment: as above; conditions: P. falciparum in erythrocytes, SYBR Green DNA, 72 h; series mostly up to 28.7 µM
Method in brief: as §2

[5] = system: 7G8; experiment: as above; conditions: P. falciparum in erythrocytes, SYBR Green DNA, 72 h; series mostly up to 28.7 µM
Method in brief: as §2

[6] = system: AA1029; experiment: as above; conditions: P. falciparum in erythrocytes, SYBR Green DNA, 72 h; series mostly up to 28.7 µM
Method in brief: as §2

[7] = system: AS120; experiment: as above; conditions: P. falciparum in erythrocytes, SYBR Green DNA, 72 h; series mostly up to 28.7 µM
Method in brief: as §2

[8] = system: ATS189; experiment: as above; conditions: P. falciparum in erythrocytes, SYBR Green DNA, 72 h; series mostly up to 28.7 µM
Method in brief: as §2

[9] = system: ATS95; experiment: as above; conditions: P. falciparum in erythrocytes, SYBR Green DNA, 72 h; series mostly up to 28.7 µM
Method in brief: as §2

[10] = system: C2A; experiment: as above; conditions: P. falciparum in erythrocytes, SYBR Green DNA, 72 h; series mostly up to 28.7 µM
Method in brief: as §2

[11] = system: CP185; experiment: as above; conditions: P. falciparum in erythrocytes, SYBR Green DNA, 72 h; series mostly up to 28.7 µM
Method in brief: as §2

[12] = system: CP191; experiment: as above; conditions: P. falciparum in erythrocytes, SYBR Green DNA, 72 h; series mostly up to 28.7 µM
Method in brief: as §2

[13] = system: CP192; experiment: as above; conditions: P. falciparum in erythrocytes, SYBR Green DNA, 72 h; series mostly up to 28.7 µM
Method in brief: as §2

[14] = system: CP194; experiment: as above; conditions: P. falciparum in erythrocytes, SYBR Green DNA, 72 h; series mostly up to 28.7 µM
Method in brief: as §2

[15] = system: CP201; experiment: as above; conditions: P. falciparum in erythrocytes, SYBR Green DNA, 72 h; series mostly up to 28.7 µM
Method in brief: as §2

[16] = system: CP203; experiment: as above; conditions: P. falciparum in erythrocytes, SYBR Green DNA, 72 h; series mostly up to 28.7 µM
Method in brief: as §2

[17] = system: CP211; experiment: as above; conditions: P. falciparum in erythrocytes, SYBR Green DNA, 72 h; series mostly up to 28.7 µM
Method in brief: as §2

[18] = system: CP215; experiment: as above; conditions: P. falciparum in erythrocytes, SYBR Green DNA, 72 h; series mostly up to 28.7 µM
Method in brief: as §2

[19] = system: CP217; experiment: as above; conditions: P. falciparum in erythrocytes, SYBR Green DNA, 72 h; series mostly up to 28.7 µM
Method in brief: as §2

[20] = qHTS drug screen for cell cycle checkpoint inhibitors in PARPi-resistant BRCA-mutant ovarian cancer cell lines. (AID 1963452; calls by dose curve; further: potency means the concentration at half of the fitted maximal effect); conditions: PEO1/OlaR viability, CellTiter-Glo luminescence, 96 h; for Z-AUC: stronger effect = lower value
Method in brief: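 PEO1, PEO4 and PEO1/OlaR ovarian cancer cells, 600 per well, exposed 96 h at 37C to a dilution series. Viability read by CellTiter-Glo luminescence, normalized to DMSO and empty wells; activity summarized as Z-AUC.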

[21] = measured here: PEO1 parental Z-AUC

Chain of Nuclear receptor subfamily 1 group I member 2 (Homo sapiens) (O75469 whole entry, looked up): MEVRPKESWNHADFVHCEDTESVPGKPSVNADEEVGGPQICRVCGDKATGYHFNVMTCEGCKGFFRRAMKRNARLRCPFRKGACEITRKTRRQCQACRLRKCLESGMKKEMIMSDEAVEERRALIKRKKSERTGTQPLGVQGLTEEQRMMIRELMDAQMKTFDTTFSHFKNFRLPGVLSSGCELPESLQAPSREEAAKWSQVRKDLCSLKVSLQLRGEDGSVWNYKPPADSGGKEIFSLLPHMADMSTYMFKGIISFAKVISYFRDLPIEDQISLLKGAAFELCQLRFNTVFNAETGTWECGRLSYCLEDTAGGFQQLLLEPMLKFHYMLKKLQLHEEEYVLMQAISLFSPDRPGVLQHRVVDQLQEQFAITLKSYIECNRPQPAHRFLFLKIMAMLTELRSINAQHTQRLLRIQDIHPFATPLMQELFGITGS

OC1C(O)C(O)C(O)C(O)C1O (configuration not stated)
inactive: outcome [1] | outcome [2] | activity, negative = inhibition ([3]; parasite line A) 1.75% | activity, negative = inhibition ([3]; parasite line B) 14.4% | Potency [4] | Potency [5] | Potency [6] | Potency [7] | Potency [8] | Potency [9] | Potency [10] | Potency [11] | Potency [12] | Potency [13] | Potency [14] | Potency [15] | Potency [16] | Potency [17] | Potency [18] | Potency [19]

Cc1ccc(-c2ncc(Cl)cc2-c2ccc(S(C)(=O)=O)cc2)cn1
0.912: Z-AUC ([20]; measured here: PEO4 Z-AUC)
inactive: Z-AUC [20] 0.855 | Potency [4] | Potency [13] | Potency [14] | Potency [15] | Potency [17]
active: Potency [5] 8.91 µM
0.717: Z-AUC [20, 21]

COc1cc(C(=S)N2CCOCC2)ccc1O
inactive: activity, negative = inhibition ([3]; parasite line A) 1.83% | activity, negative = inhibition ([3]; parasite line B) -2.75% | Potency [4] | Potency [5] | Potency [6] | Potency [7] | Potency [8] | Potency [9] | Potency [10] | Potency [11] | Potency [12] | Potency [13] | Potency [14] | Potency [15] | Potency [16] | Potency [17] | Potency [18] | Potency [19]

CCNC(=O)NCc1cccc(Cl)c1
inactive: activity, negative = inhibition ([3]; parasite line A) 14.6% | activity, negative = inhibition ([3]; parasite line B) 3.44% | Potency [4] | Potency [5] | Potency [6] | Potency [7] | Potency [8] | Potency [9] | Potency [10] | Potency [11] | Potency [12] | Potency [13] | Potency [14] | Potency [15] | Potency [16] | Potency [17] | Potency [18] | Potency [19]

COc1ccc(/C=N/NC(=O)c2ccncc2)cc1OC
inactive: activity, negative = inhibition ([3]; parasite line A) 6.74% | activity, negative = inhibition ([3]; parasite line B) 9.47% | Potency [4] | Potency [5] | Potency [6] | Potency [7] | Potency [8] | Potency [9] | Potency [10] | Potency [11] | Potency [12] | Potency [13] | Potency [14] | Potency [15] | Potency [16] | Potency [17] | Potency [18] | Potency [19]

CCCCCCCCCCC[C@@H](C[C@@H]1OC(=O)[C@H]1CCCCCC)OC(=O)[C@H](CC(C)C)NC=O
1.43: Z-AUC ([20]; measured here: PEO4 Z-AUC)
1.61: Z-AUC [20, 21]
inactive: Z-AUC [20] 1.22

O=c1[nH]c(=O)n([C@H]2C[C@H](O)[C@@H](CO)O2)cc1F
-1.95: Z-AUC [20, 21]
inactive: activity, negative = inhibition ([3]; parasite line A) 0.388% | activity, negative = inhibition ([3]; parasite line B) -0.681% | Potency [4] | Potency [6] | Potency [7] | Potency [8] | Potency [9] | Potency [10] | Potency [11] | Potency [12] | Potency [13] | Potency [14] | Potency [15] | Potency [16] | Potency [17] | Potency [18] | Potency [19]
-1.41: Z-AUC ([20]; measured here: PEO4 Z-AUC)
active: Potency [20] 0.245 µM

O=C1[C@H](CC[C@H](O)c2ccc(F)cc2)[C@@H](c2ccc(O)cc2)N1c1ccc(F)cc1
1.08: Z-AUC [20, 21] | Z-AUC ([20]; measured here: PEO4 Z-AUC)
inactive: Z-AUC [20] 1.11

CCCCCCCCNC(C)C(O)c1ccc(SC(C)C)cc1 (configuration not stated)
active: Potency ([3]; parasite line A) 1.26 µM | Potency ([3]; parasite line B) 0.562 µM | Potency [4] 0.794 µM | Potency [5] 0.1 µM | Potency [6] 1 µM | Potency [7] 0.891 µM | Potency [8] 0.631 µM | Potency [9] 1.26 µM | Potency [10] 0.891 µM | Potency [11] 0.891 µM | Potency [12] 0.794 µM | Potency [13] 2.13 µM | Potency [14] 1.9 µM | Potency [15] 3.79 µM | Potency [16] 1.69 µM | Potency [17] 3.38 µM | Potency [18] 1.69 µM | Potency [19] 0.708 µM

NC(=O)c1ccccc1O
inactive: activity, negative = inhibition ([3]; parasite line A) 4.99% | activity, negative = inhibition ([3]; parasite line B) 15.1% | Potency [4] | Potency [5] | Potency [6] | Potency [7] | Potency [8] | Potency [9] | Potency [10] | Potency [11] | Potency [12] | Potency [13] | Potency [14] | Potency [15] | Potency [16] | Potency [17] | Potency [18] | Potency [19]

CCCCCCCC/C=C\CCCCCCCCN
inactive: activity, negative = inhibition ([3]; parasite line A) 9.32% | activity, negative = inhibition ([3]; parasite line B) 3.75% | Potency [4] | Potency [5] | Potency [6] | Potency [7] | Potency [8] | Potency [9] | Potency [10] | Potency [11] | Potency [12] | Potency [13] | Potency [14] | Potency [15] | Potency [16] | Potency [17] | Potency [18] | Potency [19]

OCCOCCN1CCN(C2=Nc3ccccc3Sc3ccccc32)CC1
inactive: activity, negative = inhibition ([3]; parasite line A) 0.502% | activity, negative = inhibition ([3]; parasite line B) 13.4% | Potency [4] | Potency [5] | Potency [6] | Potency [7] | Potency [8] | Potency [9] | Potency [10] | Potency [11] | Potency [12] | Potency [13] | Potency [14] | Potency [15] | Potency [16] | Potency [17] | Potency [18] | Potency [19]

OC[C@H]1O[C@@H]2O[C@H]3[C@H](O)[C@@H](O)[C@@H](O[C@H]4[C@H](O)[C@@H](O)[C@@H](O[C@H]5[C@H](O)[C@@H](O)[C@@H](O[C@H]6[C@H](O)[C@@H](O)[C@@H](O[C@H]7[C@H](O)[C@@H](O)[C@@H](O[C@H]8[C@H](O)[C@@H](O)[C@@H](O[C@H]1[C@H](O)[C@H]2O)O[C@@H]8CO)O[C@@H]7CO)O[C@@H]6CO)O[C@@H]5CO)O[C@@H]4CO)O[C@@H]3CO
inactive: activity, negative = inhibition ([3]; parasite line A) 8.7% | activity, negative = inhibition ([3]; parasite line B) 8.53% | Potency [4] | Potency [5] | Potency [6] | Potency [7] | Potency [8] | Potency [9] | Potency [10] | Potency [11] | Potency [12] | Potency [13] | Potency [14] | Potency [15] | Potency [16] | Potency [17] | Potency [18] | Potency [19]

Cc1ccc(S(=O)(=O)NC(=O)NC2CCCC2)cc1
inactive: activity, negative = inhibition ([3]; parasite line A) 11.1% | activity, negative = inhibition ([3]; parasite line B) 9.92% | Potency [4] | Potency [5] | Potency [6] | Potency [7] | Potency [8] | Potency [9] | Potency [10] | Potency [11] | Potency [12] | Potency [13] | Potency [14] | Potency [15] | Potency [16] | Potency [17] | Potency [18] | Potency [19]

Clc1cccc(C(c2ccc3nc[nH]c3c2)n2ccnc2)c1 (configuration not stated)
active: Potency ([3]; parasite line B) 10 µM | Potency [4] 11.2 µM | Potency [5] 5.01 µM | Potency [7] 11.2 µM | Potency [10] 10 µM | Potency [17] 12 µM
0.0386: Z-AUC [20, 21]
0.19: Z-AUC ([20]; measured here: PEO4 Z-AUC)
inactive: Z-AUC [20] -0.1 | Potency [11]

Reference: PubChem BioAssay (NCATS)
